Experimental data from publication PMC5540273 (PLoS ONE, 2017).

system: T1, ASK1; conditions: concentration: 1 μM, replicates: in singlicate; n = 1
T1 construct: gene MAP3K5
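Further: KINOMEscan kinase panel screen.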

Row | SMILES | %Inh
1 | Cl.c1ccc(-c2ccc3c(Nc4ccc5[nH]ncc5c4)ccnc3c2)nc1 [GW440137] | 0%
2 | Cc1ccc(C)c(NC(=O)NC2CCN(c3ccnc(Nc4ccc(F)cc4)n3)C2)c1 (centres unmarked) [GSK1379720] | 0%
3 | COc1cc(Nc2nccc(-c3c(-c4cccc(NC(=O)c5c(F)cccc5F)c4)nn4ccccc34)n2)cc(OC)c1OC [GSK323521] | 5%
4 | Fc1ccc(-c2ncn(C3CCNCC3)c2-c2ccnc(Oc3ccc(-c4ccccc4)cc3)n2)cc1 [SB-245391] | 23%
5 | COc1cc(Nc2ncc3c(C)nc(-c4cc5ccccc5[nH]4)n3n2)cc(OC)c1OC [GW869516] | 0%
6 | Clc1ccc(-c2nn3ncccc3c2-c2ccnc(Nc3ccc4c(c3)OCCO4)n2)cc1 [GW829116] | 0%
7 | c1ccc(-c2cnc3nccnn23)cc1 [AH20685] | 0%
8 | O=C(Nc1ccccc1F)NC1CCN(c2ccnc(Nc3ccc(F)cc3)n2)CC1 [GSK1379800] | 4%
9 | Cc1occc1-c1ncc(OC[C@@H](N)Cc2c[nH]c3ccccc23)cc1-c1ccc2[nH]nc(C)c2c1.O=C(O)C(F)(F)F [GSK682037] | 0%
10 | C[C@@H]1CC[C@@H](C(=O)Nc2ccccc2)CN1c1cc(-c2ccc3c(N)n[nH]c3c2)nc(N)n1 [GSK2286062] | 0%
11 | COc1cc(Nc2nccc(-c3c(-c4cccc(NC(=O)c5c(F)cccc5F)c4)nn4ncccc34)n2)cc(OC)c1OC [GSK327238] | 0%
12 | C[C@@H](Oc1cc(-n2cnc3cc(-c4ccnc(NCCS(C)(=O)=O)c4)ccc32)sc1C(N)=O)c1ccccc1Cl [GSK907232] | 0%
13 | CN1CCN(Cc2cccc(-c3ccc4c(Nc5ccc(Oc6ccccc6)cc5)ccnc4c3)c2)CC1 [GW578342] | 0%
14 | Cc1ccc(S(=O)(=O)Nc2ccc(Nc3nccc(Nc4cccc5[nH]ncc45)n3)cc2)cc1 [GSK581271] | 0%
